From the supplement of paper PMC10849652
Targets with a hit are over-represented here; the source holds about 7,900 in all. About 0.6% of all pairs of compound and target were hits.

What was measured:
Experiment in all cases: log2 fold change, soluble protein after heating vs DMSO (PISA); higher = thermal stabilisation; K562 cells, 10 uM, 30 min; active = over 0.2 and 3.5 SD of the protein, either way, in both replicates (recomputed)
vemurafenib = compound: CCCS(=O)(=O)Nc1ccc(F)c(C(=O)c2c[nH]c3ncc(-c4ccc(Cl)cc4)cc23)c1F [vemurafenib]
How it was run: (§1)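 Aliquots of K562 cells (2×10^6 cells/mL) treated with 10 μM compound for 30 min were heated for 3 min over 48°C-58°C. After pooling and extraction in PBS with 0.5% NP-40 at 4°C, soluble protein from a 21,000xg, 90 min spin was quantified by TMTpro 16plex LC-MS/MS with channel sums equalised. Thermal stability is expressed against control samples, from duplicates, as a log2 fold change.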

[1] = compound: CCCc1cc(C)[nH]c(=O)c1CNC(=O)c1cc(-c2ccnc(N3CCN(C)CC3)c2)cc2c1cnn2C(C)C
How it was run: as §1

[2] = compound: CC1=C(C=C(C=C1)NC(=O)C2=CC(=CC=C2)C(C)(C)C#N)NC3=CC4=C(C=C3)N=CN(C4=O)C
How it was run: as §1

[3] = compound: CC1=CC=C(C=C1)SC2=C3C=C(SC3=CN=C2)C(=O)N
How it was run: as §1

[4] = compound: CCCS(=O)(=O)Nc1ccc(F)c(C(=O)c2c[nH]c3ncc(Cl)cc23)c1F
How it was run: as §1

[5] = compound: CC1=NC(=CC=C1)C2=C(N=C(N2)C(C)(C)C)C3=CC4=NC=CN=C4C=C3
How it was run: as §1

Nexturastat A = compound: CCCCN(Cc1ccc(C(=O)NO)cc1)C(=O)Nc1ccccc1 [Nexturastat A]
How it was run: as §1

givinostat = compound: CCN(CC)Cc1ccc2cc(COC(=O)Nc3ccc(C(=O)NO)cc3)ccc2c1 [givinostat]
How it was run: as §1

barasertib = compound: CCN(CCCOc1ccc2c(Nc3cc(CC(=O)Nc4cccc(F)c4)[nH]n3)ncnc2c1)CCOP(=O)(O)O [barasertib]
How it was run: as §1

[6] = compound: CC1=C(C=C(C=C1)NC(=O)C2=CC(=CC=C2)N(C)C)NC(=O)C3=CC=C(C=C3)O
How it was run: as §1

Measured: log2 fold change

KIF1B isoform 3 (UniProt O60333)
Sequence of UniProt O60333 (O60333 whole entry, looked up): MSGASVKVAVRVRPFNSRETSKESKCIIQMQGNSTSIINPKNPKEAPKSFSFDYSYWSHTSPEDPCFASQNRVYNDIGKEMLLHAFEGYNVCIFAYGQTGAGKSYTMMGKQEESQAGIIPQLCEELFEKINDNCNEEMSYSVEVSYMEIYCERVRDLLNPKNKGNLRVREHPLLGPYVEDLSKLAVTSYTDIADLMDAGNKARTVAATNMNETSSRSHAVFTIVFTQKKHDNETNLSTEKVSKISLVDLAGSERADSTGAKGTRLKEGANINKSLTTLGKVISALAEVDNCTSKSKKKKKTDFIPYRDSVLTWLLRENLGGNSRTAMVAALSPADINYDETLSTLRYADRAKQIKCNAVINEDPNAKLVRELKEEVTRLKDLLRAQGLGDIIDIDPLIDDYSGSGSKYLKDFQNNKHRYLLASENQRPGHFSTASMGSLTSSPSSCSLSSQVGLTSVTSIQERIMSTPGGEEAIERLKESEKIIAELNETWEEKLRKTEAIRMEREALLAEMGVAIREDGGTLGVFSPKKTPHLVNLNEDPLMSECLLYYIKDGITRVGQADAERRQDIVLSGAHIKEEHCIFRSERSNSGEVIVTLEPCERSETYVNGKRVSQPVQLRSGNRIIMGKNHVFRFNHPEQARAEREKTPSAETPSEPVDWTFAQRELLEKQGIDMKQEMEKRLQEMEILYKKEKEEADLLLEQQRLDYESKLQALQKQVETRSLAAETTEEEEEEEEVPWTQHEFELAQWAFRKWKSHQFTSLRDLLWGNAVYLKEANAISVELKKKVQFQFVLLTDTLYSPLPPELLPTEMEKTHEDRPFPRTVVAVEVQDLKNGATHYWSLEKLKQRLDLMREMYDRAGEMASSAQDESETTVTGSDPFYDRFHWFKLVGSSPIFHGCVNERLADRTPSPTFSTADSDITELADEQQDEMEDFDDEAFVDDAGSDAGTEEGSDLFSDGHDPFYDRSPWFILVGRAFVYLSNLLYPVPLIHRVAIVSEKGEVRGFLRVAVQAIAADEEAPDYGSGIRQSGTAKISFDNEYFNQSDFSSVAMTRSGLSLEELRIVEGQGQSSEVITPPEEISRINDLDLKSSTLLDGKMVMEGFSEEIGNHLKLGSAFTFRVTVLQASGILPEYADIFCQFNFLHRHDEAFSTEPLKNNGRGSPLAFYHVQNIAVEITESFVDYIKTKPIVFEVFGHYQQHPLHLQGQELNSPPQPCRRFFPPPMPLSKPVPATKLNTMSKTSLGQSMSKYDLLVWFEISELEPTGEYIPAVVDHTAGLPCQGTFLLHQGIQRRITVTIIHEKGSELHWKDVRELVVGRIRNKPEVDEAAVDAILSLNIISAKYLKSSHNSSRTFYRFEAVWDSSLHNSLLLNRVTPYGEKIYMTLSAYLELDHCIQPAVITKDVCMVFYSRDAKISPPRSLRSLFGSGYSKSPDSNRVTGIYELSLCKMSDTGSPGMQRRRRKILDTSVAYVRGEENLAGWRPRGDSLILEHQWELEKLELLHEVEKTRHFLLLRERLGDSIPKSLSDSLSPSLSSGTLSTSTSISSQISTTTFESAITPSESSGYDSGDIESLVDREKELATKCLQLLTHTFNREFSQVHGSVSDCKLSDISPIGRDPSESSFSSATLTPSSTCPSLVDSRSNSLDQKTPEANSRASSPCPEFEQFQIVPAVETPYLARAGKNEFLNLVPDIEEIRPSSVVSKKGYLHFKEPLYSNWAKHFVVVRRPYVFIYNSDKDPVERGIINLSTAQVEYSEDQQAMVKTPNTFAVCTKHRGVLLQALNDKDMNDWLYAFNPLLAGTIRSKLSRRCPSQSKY
inactive: vemurafenib -0.244 | [1] -0.006

LSR isoform 3 (UniProt Q86X29)
Sequence of UniProt Q86X29 (Q86X29 whole entry, looked up): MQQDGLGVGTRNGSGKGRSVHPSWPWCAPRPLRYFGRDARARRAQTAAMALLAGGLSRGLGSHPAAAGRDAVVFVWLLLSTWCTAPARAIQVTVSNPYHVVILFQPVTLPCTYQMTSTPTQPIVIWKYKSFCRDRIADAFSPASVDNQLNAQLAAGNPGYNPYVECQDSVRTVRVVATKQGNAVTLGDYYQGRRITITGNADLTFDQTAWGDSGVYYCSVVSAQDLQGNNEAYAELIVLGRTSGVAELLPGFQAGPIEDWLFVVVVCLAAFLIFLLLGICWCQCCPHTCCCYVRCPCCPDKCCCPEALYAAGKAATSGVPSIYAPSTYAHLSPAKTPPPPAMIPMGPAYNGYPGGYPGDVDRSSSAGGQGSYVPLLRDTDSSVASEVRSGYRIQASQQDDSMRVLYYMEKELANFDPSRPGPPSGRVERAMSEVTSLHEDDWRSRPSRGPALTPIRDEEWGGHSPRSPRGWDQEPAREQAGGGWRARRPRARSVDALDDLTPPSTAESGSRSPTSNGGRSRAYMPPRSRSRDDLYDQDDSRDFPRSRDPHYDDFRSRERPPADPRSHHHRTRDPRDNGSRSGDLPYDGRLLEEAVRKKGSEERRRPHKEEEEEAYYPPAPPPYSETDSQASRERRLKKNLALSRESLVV
inactive: [2] -0.232 | [3] 0.04 | [4] 0.158 | [1] -0.081

MELK (UniProt Q14680)
Sequence of UniProt Q14680 (Q14680 whole entry, looked up): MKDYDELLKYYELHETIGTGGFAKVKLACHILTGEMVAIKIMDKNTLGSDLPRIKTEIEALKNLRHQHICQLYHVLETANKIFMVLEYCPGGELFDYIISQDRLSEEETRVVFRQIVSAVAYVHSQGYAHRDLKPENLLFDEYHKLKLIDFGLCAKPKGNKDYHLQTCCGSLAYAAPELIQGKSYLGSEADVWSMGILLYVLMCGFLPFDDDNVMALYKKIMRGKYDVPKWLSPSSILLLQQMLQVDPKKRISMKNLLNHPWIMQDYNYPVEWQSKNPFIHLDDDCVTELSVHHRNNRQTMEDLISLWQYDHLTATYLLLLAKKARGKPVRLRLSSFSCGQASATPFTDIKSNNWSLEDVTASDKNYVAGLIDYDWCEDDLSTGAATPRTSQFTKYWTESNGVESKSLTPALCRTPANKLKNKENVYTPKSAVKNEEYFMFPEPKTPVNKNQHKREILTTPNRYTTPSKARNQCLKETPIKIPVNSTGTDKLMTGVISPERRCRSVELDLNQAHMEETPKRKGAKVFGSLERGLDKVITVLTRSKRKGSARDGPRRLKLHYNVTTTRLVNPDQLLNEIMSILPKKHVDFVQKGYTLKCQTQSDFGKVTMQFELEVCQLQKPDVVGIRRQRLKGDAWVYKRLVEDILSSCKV
inactive: [2] -0.026 | [3] 0.111 | [5] -0.015 | Nexturastat A 0.134 | [4] 0.02 | givinostat -0.023 | barasertib 0.048

LGALS8 isoform 2 (UniProt O00214)
Sequence of UniProt O00214 (O00214 whole entry, looked up): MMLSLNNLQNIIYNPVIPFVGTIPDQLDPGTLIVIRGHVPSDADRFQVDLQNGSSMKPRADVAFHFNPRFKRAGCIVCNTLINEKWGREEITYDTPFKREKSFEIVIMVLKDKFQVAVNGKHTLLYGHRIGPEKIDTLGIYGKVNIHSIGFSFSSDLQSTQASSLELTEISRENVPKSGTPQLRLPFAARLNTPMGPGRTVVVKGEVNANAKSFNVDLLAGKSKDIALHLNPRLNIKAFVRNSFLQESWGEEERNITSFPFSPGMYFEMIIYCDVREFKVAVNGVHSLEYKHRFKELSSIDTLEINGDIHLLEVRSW
inactive: [2] 0.01 | [5] -0.228 | Nexturastat A 0.288 | vemurafenib -0.013 | [1] -0.062 | givinostat 0.072 | barasertib 0.13

MAPK11 (UniProt Q15759)
Sequence of UniProt Q15759 (Q15759 whole entry, looked up): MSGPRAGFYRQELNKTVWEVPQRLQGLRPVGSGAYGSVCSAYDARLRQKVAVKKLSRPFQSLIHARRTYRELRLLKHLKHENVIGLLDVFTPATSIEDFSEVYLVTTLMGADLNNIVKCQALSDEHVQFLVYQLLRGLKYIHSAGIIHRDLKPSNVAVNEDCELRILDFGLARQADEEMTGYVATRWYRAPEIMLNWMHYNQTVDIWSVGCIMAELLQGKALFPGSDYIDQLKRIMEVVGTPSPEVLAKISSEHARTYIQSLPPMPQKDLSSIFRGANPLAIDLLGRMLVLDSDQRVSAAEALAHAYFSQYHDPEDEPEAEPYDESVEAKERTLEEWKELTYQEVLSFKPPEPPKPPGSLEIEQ
inactive: [6] 0.094 | [5] 0.045 | givinostat 0.131

LSR (UniProt M0QZL9)
inactive: [2] -0.324 | Nexturastat A -0.157 | vemurafenib 0.024
